Data on eight molecules can be found in PubChem BioAssay (NCI).

Some test systems named below: NCI-H23 lung; NCI-H226 lung; NCI-H322M lung; NCI-H460 lung; HOP-92 NSCLC; NCI-H522 lung; A549/ATCC NSCLC; 786-0 renal; COLO 205 colon; DU-145 prostate; K-562 leukemia; MALME-3M melanoma; MDA-MB-231 breast; RXF 393 renal; SF-268 CNS; SF-295 CNS; SF-539 CNS; UACC-257 melanoma; M14 melanoma; HOP-62 NSCLC.
Assay in all cases: NCI-60 one-dose screen, 48 h (100 = growth as untreated, 0 = no growth, -100 = all killed)
What all share (conditions): 10 µM unless noted

The panel holds about 83,000 compounds, 20% with a hit somewhere; the sample as a whole holds those more often.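 Growth was measured after 48 h exposure to one concentration of compound in 96-well plates. Values under 10 count as active.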 A number with no mark means an inactive call. The source made the active and inactive calls.

On to `COc1cccc(-c2nc3sccn3c2/C=C/C(=O)c2ccc(C(F)(F)F)cc2)c1`, for which the growth is 95% in the experiment with NCI-H23 lung; 88.6% with NCI-H226 lung; 87.5% in the experiment on NCI-H322M lung; 83.7% in the experiment with NCI-H460 lung; 66.4% with HOP-92 NSCLC; 55.6% in the experiment on NCI-H522 lung. The growth is 85.1% with A549/ATCC NSCLC; 82.1% in the experiment with 786-0 renal; 102% in the experiment with COLO 205 colon; 88.4% in the experiment with DU-145 prostate; 51.8% with K-562 leukemia; 104% with MALME-3M melanoma. Further, the growth in the experiment with MDA-MB-231 breast is 89.6%; with RXF 393 renal, 67.7%; in the experiment on SF-268 CNS, 89.2%; in the experiment on SF-295 CNS it was 106%; in the experiment on SF-539 CNS, 96.6%; in the experiment with UACC-257 melanoma, 73.9%. In the experiment on M14 melanoma, the growth is 85.4%.

Take `COc1cc(N=Nc2cc(Cc3ccc(N(C)C)cc3)c(N)cc2N(C)C)c2ncccc2c1`: the growth in the experiment with NCI-H23 lung is 1.24% (active); with NCI-H226 lung, 19.4%; in the experiment with NCI-H322M lung, 11%; in the experiment with NCI-H460 lung it was -60.2% (active); in the experiment with HOP-92 NSCLC, -8.54% (active); in the experiment on NCI-H522 lung, -5.05% (active). The growth in the experiment on A549/ATCC NSCLC was -45.9% (active); with 786-0 renal, -88.9% (active); in the experiment with COLO 205 colon it was -33.7% (active); in the experiment on DU-145 prostate, -48.7% (active); in the experiment on K-562 leukemia, -36.8% (active); in the experiment with MALME-3M melanoma it was -17.6% (active). Besides, the growth in the experiment with MDA-MB-231 breast was -45.1% (active); with RXF 393 renal, -79.7% (active); in the experiment with SF-268 CNS, 17.3%; in the experiment on SF-295 CNS, 11.8%; in the experiment with SF-539 CNS, -85.8% (active); in the experiment with UACC-257 melanoma, -33% (active). In addition, the growth with M14 melanoma is -15.7% (active).

Take `COc1cc(-c2nn(-c3ccccc3)cc2-c2ccnc(NCCNS(=O)(=O)c3ccc(Cl)cc3)n2)ccc1Cl`: the growth was 47.4% in the experiment on NCI-H23 lung; 30.8% in the experiment on NCI-H226 lung; 68.8% with NCI-H322M lung; 19% with NCI-H460 lung; 48.8% in the experiment with HOP-92 NSCLC; 42.2% with NCI-H522 lung. Further, the growth in the experiment with A549/ATCC NSCLC was 13.3%; in the experiment on 786-0 renal, 28.9%; in the experiment with COLO 205 colon, 17.2%; in the experiment with DU-145 prostate, 50.7%; in the experiment with K-562 leukemia, 27.7%; in the experiment on MALME-3M melanoma, 70%. Besides, the growth in the experiment with MDA-MB-231 breast is 53.5%; in the experiment with RXF 393 renal, 34.9%; in the experiment with SF-268 CNS, 41.2%; in the experiment on SF-295 CNS, 30.6%; with SF-539 CNS it was 60.3%; with UACC-257 melanoma, 34.8%. Besides, the growth in the experiment on M14 melanoma was 24.3%.

In the case of `COc1ccc2occ(C3=C(c4c[nH]c5ccccc45)C(=O)N(O)C3=O)c2c1`, the growth with NCI-H23 lung was 86.3%; in the experiment with NCI-H226 lung it was 78.7%; with NCI-H322M lung, 93.7%; in the experiment with NCI-H460 lung it was 95.4%; with HOP-92 NSCLC it was 87.8%; in the experiment on NCI-H522 lung, 58.1%. The growth in the experiment on A549/ATCC NSCLC was 93.6%; in the experiment with 786-0 renal, 91.3%; in the experiment on COLO 205 colon, 98.5%; with DU-145 prostate, 102%; with K-562 leukemia, 87.3%; in the experiment with MALME-3M melanoma it was 112%. For the same molecule, the growth was 69% with MDA-MB-231 breast; 107% in the experiment on RXF 393 renal; 91.8% with SF-268 CNS; 105% with SF-295 CNS; 102% in the experiment with SF-539 CNS; 99% in the experiment on UACC-257 melanoma. In addition, the growth with M14 melanoma is 94.2%.

Turning to `CC(CCc1ccc(Cl)c(Cl)c1)NCc1ccc(C(C)(C)C)cc1` (configuration not stated), the growth in the experiment on NCI-H23 lung was 91.9%; in the experiment with NCI-H226 lung, 83.9%; in the experiment with NCI-H322M lung, 97.8%; in the experiment on NCI-H460 lung, 90.6%; in the experiment with HOP-92 NSCLC, 59.5%; with NCI-H522 lung, 82.7%. Moreover, the growth with A549/ATCC NSCLC was 60.8%; with 786-0 renal it was 70.8%; in the experiment with COLO 205 colon it was -38.2% (active); with DU-145 prostate, 101%; in the experiment on K-562 leukemia it was 25.2%; with MALME-3M melanoma, 97.6%. The growth with MDA-MB-231 breast was 72.9%; in the experiment on RXF 393 renal it was 89.6%; with SF-268 CNS, 92.9%; in the experiment on SF-295 CNS it was 112%; in the experiment on SF-539 CNS it was 96.8%; in the experiment with UACC-257 melanoma it was 64.5%. The growth in the experiment with M14 melanoma is 86.1%.

In the case of `COc1cccc(Nc2nccc(Nc3ccc4[nH]ncc4c3)n2)c1`, the growth with NCI-H23 lung was -29.1% (active); with NCI-H322M lung it was 7.17% (active); in the experiment on HOP-62 NSCLC it was -11.4% (active); in the experiment with NCI-H460 lung it was -68.1% (active); with HOP-92 NSCLC, -11.2% (active); in the experiment with NCI-H522 lung, -68.4% (active). The growth in the experiment with A549/ATCC NSCLC was -68.3% (active); in the experiment with 786-0 renal, -12.5% (active); in the experiment with COLO 205 colon, -88.4% (active); in the experiment with DU-145 prostate, -59.1% (active); with K-562 leukemia, -9.77% (active); in the experiment with MALME-3M melanoma, -48.7% (active). Moreover, the growth in the experiment with MDA-MB-231 breast was 15%; with RXF 393 renal, 18.4%; in the experiment on SF-268 CNS, 26.3%; in the experiment on SF-295 CNS, 16.2%; in the experiment with SF-539 CNS, 13.9%; with UACC-257 melanoma, 11.2%. The growth in the experiment with M14 melanoma was -74.2% (active).

For `COc1ccc(OC)c(-c2c(C#N)c(-c3ccc(Cl)cc3)nc3c2c(-c2ccccc2)nn3-c2ccccc2)c1`, the growth in the experiment on NCI-H23 lung was 102%; with NCI-H226 lung it was 98.3%; in the experiment with NCI-H322M lung, 95.7%; in the experiment with NCI-H460 lung it was 103%; with HOP-92 NSCLC it was 101%; in the experiment with NCI-H522 lung it was 86%. Moreover, the growth is 98.4% in the experiment with A549/ATCC NSCLC; 98.1% with 786-0 renal; 104% in the experiment on COLO 205 colon; 99.1% in the experiment on DU-145 prostate; 97.7% with K-562 leukemia; 101% in the experiment with MALME-3M melanoma. In addition, the growth is 101% in the experiment with MDA-MB-231 breast; 101% in the experiment on RXF 393 renal; 96% in the experiment with SF-268 CNS; 109% in the experiment with SF-295 CNS; 98.8% with SF-539 CNS; 100% with UACC-257 melanoma. For the same molecule, in the experiment with M14 melanoma, the growth is 101%.

On to `Fc1cnc(NC2CC2)nc1-c1cnc2ccc(N3CCOCC3)cn12`, for which the growth was -7.34% (active) in the experiment with NCI-H23 lung; 4.31% (active) with NCI-H322M lung; 9.8% (active) in the experiment with HOP-62 NSCLC; 4.3% (active) in the experiment with NCI-H460 lung; 1.51% (active) with HOP-92 NSCLC; -18.5% (active) in the experiment with NCI-H522 lung. The growth is 3.21% (active) in the experiment on A549/ATCC NSCLC; 11.2% in the experiment on 786-0 renal; -22.1% (active) in the experiment with COLO 205 colon; 7.39% (active) in the experiment with DU-145 prostate; 10.9% in the experiment on K-562 leukemia; -33.7% (active) in the experiment on MALME-3M melanoma. The growth in the experiment with MDA-MB-231 breast was 2.98% (active); in the experiment on RXF 393 renal, -47.1% (active); in the experiment on SF-268 CNS, 0.958% (active); in the experiment with SF-295 CNS, 3.46% (active); in the experiment on SF-539 CNS, -35% (active); in the experiment on UACC-257 melanoma it was -7.35% (active). For the same molecule, in the experiment with M14 melanoma, the growth is -26% (active).
